Among the data in PubChem BioAssay (Tox21) are Potency, activity change, positive = activation and outcome values, retold here.

Experiment [1] addresses Luciferin 4-monooxygenase (Photinus pyralis) (UniProt P08659). Put plainly: qHTS assay to identify small molecule inhibitors of firefly luciferase (AID 1224835). Note: nearly all actives have a fitted effect of over 25% in size. Note: potency is the fitted concentration of half-maximal effect. The method in brief:
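Quantitative HTS format; KM concentrations of both substrates. Purified P. pyralis FLuc activity quantified from luminescence images.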
For orientation: qHTS replaces the single test concentration by a dilution series.

Experiment [2] has as its target Nuclear receptor subfamily 1 group I member 3 (Homo sapiens) (UniProt Q14994). Put plainly: qHTS assay to identify small molecule antagonists of the constitutive androstane receptor (CAR) signaling pathway (AID 1224838).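 Note: HepG2 cells stably expressing hCAR with CYP2B6 luciferase reporter stimulated by CITCO; nearly all actives have a fitted effect of over 40% in size.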 Note: potency is the fitted concentration of half-maximal effect. A digest of the protocol: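 HepG2-CYP2B6-hCAR cells; 4 h pre-incubation; cpd (15 conc) + CITCO 50 nM final; 24 h, 37 C/5% CO2; ONE-Glo, luminescence.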

The nature of experiment [3]: qHTS assay to identify small molecule antagonists of the estrogen related receptor signaling pathway with the pleiotropic PPARgamma coactivator (PGC) from Tox21 10K library - cell viability counter screen (AID 1224840; active = well fitted cell-killing curve with a large enough effect in the repeat runs, not every such curve was filed as active; note: nearly all actives have a fitted effect of over 40% in size; note: potency is the fitted concentration of half-maximal effect). A digest of the protocol: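 PGC/ERR cells, 2,000/well; 6 h pre-incubation 37 C/5% CO2; cpd in DMSO via pin tool; 17.5 h 37 C; CellTiter-Fluor, 30 min; fluorescence.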

For experiment [4], the target named is Thyrotropin receptor (Homo sapiens) (UniProt P16473). Put plainly: qHTS assay to identify small molecule agonists of the thyroid stimulating hormone receptor (TSHR) signaling pathway (AID 1224843; calls by dose curve; note: nearly all actives have a fitted effect of over 45% in size; note: potency is the fitted concentration of half-maximal effect). A digest of the protocol: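 TSHR-expressing HEK293 cells (800 per well) were exposed to compounds for 30 min at room temperature. cAMP was then detected by HTRF competition with cAMP-d2 and anti-cAMP cryptate, read after 1 h at room temperature. Fifteen concentrations, triplicate.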
Thyrotropin receptor (Homo sapiens), sequence (P16473 whole entry, looked up): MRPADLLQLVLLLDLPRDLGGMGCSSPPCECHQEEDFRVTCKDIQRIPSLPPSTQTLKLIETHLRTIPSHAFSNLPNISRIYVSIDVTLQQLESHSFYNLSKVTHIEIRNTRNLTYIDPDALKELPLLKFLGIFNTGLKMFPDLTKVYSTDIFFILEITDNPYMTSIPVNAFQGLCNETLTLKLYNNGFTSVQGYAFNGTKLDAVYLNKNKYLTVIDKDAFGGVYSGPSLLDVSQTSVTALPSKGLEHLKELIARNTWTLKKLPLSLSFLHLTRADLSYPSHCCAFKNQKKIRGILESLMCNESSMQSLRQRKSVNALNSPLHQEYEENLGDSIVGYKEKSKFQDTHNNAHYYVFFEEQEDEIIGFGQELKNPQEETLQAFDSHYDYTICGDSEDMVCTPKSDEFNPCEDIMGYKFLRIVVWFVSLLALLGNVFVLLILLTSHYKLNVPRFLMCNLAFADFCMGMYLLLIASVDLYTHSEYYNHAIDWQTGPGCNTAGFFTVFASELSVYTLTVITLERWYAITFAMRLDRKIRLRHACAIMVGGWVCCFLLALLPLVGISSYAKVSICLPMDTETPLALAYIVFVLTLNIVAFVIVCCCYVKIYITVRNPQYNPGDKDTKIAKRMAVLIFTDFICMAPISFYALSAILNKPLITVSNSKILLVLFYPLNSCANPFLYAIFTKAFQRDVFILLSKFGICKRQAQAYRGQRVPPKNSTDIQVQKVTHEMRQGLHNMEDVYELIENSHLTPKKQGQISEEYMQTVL

The nature of experiment [5]: qHTS assay to identify small molecule agonists of the hypoxia (HIF-1) signaling pathway - cell viability counter screen (AID 1224844; calls by dose curve; note: nearly all actives have a fitted effect of over 50% in size). A digest of the protocol:
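ME-180 HRE-bla cells, 2,000/well, 0.5% dialyzed FBS; 5 hr settle, 17 hr compound at 37C/5% CO2; CCF4-AM reporter read first, then CellTiter-Glo luminescence after 30 min RT.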

A short description of experiment [6]: qHTS assay to identify small molecule agonists of H2AX - cell viability counter screen (AID 1224847; calls by dose curve; note: nearly all actives have a fitted effect of over 30% in size; note: potency is the fitted concentration of half-maximal effect). A digest of the protocol: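 Cells plated first: CHO-K1, 1000 per well in 10% FBS medium, incubated overnight at 37C. Then 15-point compound titration added (final DMSO 0.76%) for 3 hr. Finally CellTiter-Glo added and luminescence read.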
The nature of experiment [7]: qHTS RealTime-Glo MT Cell Viability Assay in HepG2 cells - 24 hour (AID 1224867). Note: nearly all actives have a fitted effect of over 50% in size. Note: potency is the fitted concentration of half-maximal effect. The method in brief:
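HepG2 suspension premixed with RealTime-Glo reagents is plated at 600 cells per well and left 5 h at 37 C/5% CO2. Compounds in DMSO then go in, and bioluminescence reflecting viable cell number is recorded over 40 h.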

The nature of experiment [8]: qHTS RealTime-Glo MT Cell Viability Assay in HEK293 cells - 32 hour (AID 1224868). Note: nearly all actives have a fitted effect of over 50% in size. Note: potency is the fitted concentration of half-maximal effect. The method in brief:
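Reads taken at 0, 8, 16, 24, 32 and 40 h from the same wells. HEK293 cells (600/well) carried RealTime-Glo reagents from seeding, with compound added after a 5 h settle at 37 C.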

A short description of experiment [9]: A CellTox Green Cytotoxicity Assay to monitor cytotoxicity in HEK293 cells - 0 hour (AID 1224869). Note: nearly all actives have a fitted effect of over 50% in size. The method in brief:
(§1)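 Nonlytic real-time cytotoxicity: HEK293 + CellTox Green reagent plated, 5 h preincubation, pintool compound addition (23 nL in DMSO), 37 C for 40 h, fluorescence measured at successive time points.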

Experiment [10] is described as follows: qHTS RealTime-Glo MT Cell Viability Assay in HepG2 cells - 40 hour (AID 1224870). Note: nearly all actives have a fitted effect of over 50% in size. Note: potency is the fitted concentration of half-maximal effect. The method in brief:
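HepG2 cells mixed with RealTime-Glo MT reagents (NanoLuc plus cell-permeant prosubstrate) were seeded at 600 cells/well, incubated 5 h at 37 C/5% CO2, then pinned with compounds in DMSO; nonlytic luminescence tracked viability during 40 h treatment.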

A short description of experiment [11]: A CellTox Green Cytotoxicity Assay to monitor cytotoxicity in HEK293 cells - 40 hour (AID 1224871). Note: nearly all actives have a fitted effect of over 45% in size. Note: potency is the fitted concentration of half-maximal effect. The method in brief:
as §1

A short description of experiment [12]: qHTS assay to identify small molecule agonists of the constitutive androstane receptor (CAR) signaling pathway - cell viability counter screen (AID 1224836). Note: nearly all actives have a fitted effect of over 45% in size. A digest of the protocol:
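HepG2-CYP2B6-hCAR, 2500 cells/well, 4 h pre-incubation; cpd 15 conc + PK11195 0.75 uM final; 23 h, 37 C/5% CO2; CellTiter-Fluor, fluorescence.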

Experiment [13] is described as follows: qHTS assay to identify small molecule antagonists of the constitutive androstane receptor (CAR) signaling pathway - cell viability counter screen (AID 1224837). Note: nearly all actives have a fitted effect of over 45% in size. The method in brief: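 HepG2-CYP2B6-hCAR cells, 2500/well, 4 hr pre-incubation; compound titration, 15 conc.; CITCO 50 nM final; 23 hr, 37 C/5% CO2; CellTiter-Fluor, fluorescence intensity.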
The nature of experiment [14]: qHTS assay to identify small molecule antagonists of the estrogen related receptor signaling pathway with the pleiotropic PPARgamma coactivator (PGC) from Tox21 10K library (AID 1224841; call rule not given here). The method in brief:
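PGC/ERR cell line, 2,000 cells/well; 6 h pre-incubation 37 C/5% CO2; compounds (DMSO) pinned in; 18 h, 37 C; One-Glo, 30 min RT; luminescence.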

Experiment [15] in a line: qHTS assay to identify small molecule agonists of the estrogen related receptor signaling pathway with the pleiotropic PPARgamma coactivator (PGC) from Tox21 10K library (AID 1224842). Note: nearly all actives have a fitted effect of over 15% in size. A digest of the protocol:
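PGC/ERR reporter cells (NTP line) were seeded 2,000 per well, rested 6 h at 37 C/5% CO2, then pin-dosed with compounds in DMSO for 18 h at 37 C; luciferase read by One-Glo luminescence after 30 min at room temperature.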

Experiment [16] is described as follows: qHTS assay to identify small molecule agonists of the hypoxia (HIF-1) signaling pathway (AID 1224846; active = well fitted activation curve with a large enough effect in the signal ratio in the repeat runs, not every such curve was filed as active; the % refers to the signal ratio). A digest of the protocol: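 Cell line: CellSensor HRE-bla ME-180; 2,000 cells/well; 0.5% dialyzed FBS; 5 h preincubation; DMSO compound pin transfer; 17 h, 37C, 5% CO2; CCF4-AM added; bla FRET signal scored for activation.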
Experiment [17] can be described thus: qHTS assay to identify small molecule antagonists of the estrogen related receptor (ERR) signaling pathway from Tox21 library (AID 1224848). Note: nearly all actives have a fitted effect of over 50% in size. A digest of the protocol:
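Cells: ERR line, 2,000/well; 6 h preincubation 37 C/5% CO2. Cpd in DMSO via pin tool; 18 h, 37 C. ONE-Glo, 30 min RT, luminescence.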

Experiment [18] is described as follows: qHTS assay to identify small molecule agonists of the estrogen related receptor (ERR) signaling pathway from Tox21 library (AID 1224849; calls by dose curve; note: nearly all actives have a fitted effect of over 15% in size). The following applies: ERR reporter cell line, ONE-Glo luciferase, 18 h; at 92.4 µM (top of the series). A digest of the protocol:
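ERR cells, 6 h pre-incubation 37 C/5% CO2; cpd in DMSO pinned; 18 h 37 C; ONE-Glo added, 30 min RT; luminescence read. Agonist mode, qHTS.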

Experiment [19] is described as follows: qHTS assay to identify small molecule agonists of H2AX (AID 1224845; active = well fitted activation curve with a large enough effect in the signal ratio in the repeat runs, not every such curve was filed as active; the % refers to the signal ratio). A digest of the protocol:
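Wild-type CHO-K1 cells plated overnight, then exposed 3 hr at 37C to compounds at 15 concentrations (0.76% DMSO). Lysed, then HTRF anti-pH2AX(S139)-cryptate/anti-H2AX-d2 detection after 24 hr at room temperature; emissions 665 and 620 nm.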

The target of experiment [20] is Nuclear receptor subfamily 1 group I member 3 (Homo sapiens) (UniProt Q14994). Briefly: qHTS assay to identify small molecule agonists of the constitutive androstane receptor (CAR) signaling pathway (AID 1224839).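 Note: HepG2 cells stably carrying human CAR and a CYP2B6 luciferase reporter; nearly all actives have a fitted effect of over 15% in size.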 The method in brief:
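HepG2-CYP2B6-hCAR cells, 2500/well, 4 h pre-incubation; compounds 15 conc.; PK11195 0.75 uM final; 24 h, 37 C/5% CO2; ONE-Glo luciferase read.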

Values joined by “and” are separate entries in the source; they are usually repeats but may differ in a detail not shown here. Equal entries are not always repeated. Results filed as inconclusive are left out. Some structures have more than one record in an assay (separate samples or runs), and their calls can disagree. Active and inactive are the calls of the source. Unless noted, calls come from the whole dose curve; as a rule, active = well fitted curve in the direction sought with a large enough effect in the repeat runs; inconclusive = weak or mixed curves; inactive = no such curve, though single readings can be large; an effect the other way counts as inactive or inconclusive.
% is set by controls: 0 for no effect and ±100 for the full control effect.

Luciferin 4-monooxygenase (Photinus pyralis), sequence (P08659 whole entry, looked up): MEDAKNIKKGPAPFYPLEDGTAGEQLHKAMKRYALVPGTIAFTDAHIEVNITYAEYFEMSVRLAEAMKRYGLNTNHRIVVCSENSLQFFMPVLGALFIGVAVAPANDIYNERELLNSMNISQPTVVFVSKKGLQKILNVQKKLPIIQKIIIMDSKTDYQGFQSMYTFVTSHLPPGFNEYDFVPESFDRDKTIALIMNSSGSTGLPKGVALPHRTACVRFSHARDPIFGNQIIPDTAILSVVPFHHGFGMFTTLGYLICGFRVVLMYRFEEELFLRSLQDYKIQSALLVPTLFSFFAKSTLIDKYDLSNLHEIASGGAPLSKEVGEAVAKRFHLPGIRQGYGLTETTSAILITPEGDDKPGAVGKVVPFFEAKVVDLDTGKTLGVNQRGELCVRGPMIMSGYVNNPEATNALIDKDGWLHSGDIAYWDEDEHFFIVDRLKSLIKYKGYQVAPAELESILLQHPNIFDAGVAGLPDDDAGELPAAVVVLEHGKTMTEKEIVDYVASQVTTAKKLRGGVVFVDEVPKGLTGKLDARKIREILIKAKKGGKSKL
Nuclear receptor subfamily 1 group I member 3 (Homo sapiens), sequence (Q14994 whole entry, looked up): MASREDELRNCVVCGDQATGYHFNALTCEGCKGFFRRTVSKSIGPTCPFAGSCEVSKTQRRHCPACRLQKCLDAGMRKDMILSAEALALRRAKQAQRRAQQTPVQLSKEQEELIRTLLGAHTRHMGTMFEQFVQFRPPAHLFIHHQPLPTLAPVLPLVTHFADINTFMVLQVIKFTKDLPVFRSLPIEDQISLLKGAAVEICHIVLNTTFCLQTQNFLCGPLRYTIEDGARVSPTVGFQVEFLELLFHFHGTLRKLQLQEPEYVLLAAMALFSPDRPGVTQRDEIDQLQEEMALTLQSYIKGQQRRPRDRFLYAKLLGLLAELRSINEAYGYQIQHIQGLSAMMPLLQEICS

In the case of `CNCCCC12CCC(c3ccccc31)c1ccccc12`, the Potency result in [1], in [5] and in experiment [9] was “inactive” each time. In addition, the Potency is 21.7 µM (active) and inactive in [2]; 48.6 µM (active) and inactive in [3]; 4.33 µM (active) and 26.6 µM (active) in experiment [4]; 113 µM (active) in experiment [6]; 49 µM (active) and 23.9 µM (active) in experiment [7]; 49 µM (active) and 23.9 µM (active) in experiment [8]. Further, the Potency in experiment [10] was 38.9 µM (active) and 26.8 µM (active); in experiment [11], 49 µM (active).

Take `CCOCCOCCO`: the Potency entry in experiment [1], in experiment [12], in experiment [13], in [3], in experiment [14] and in [15] was “inactive” throughout. Further, the Potency result in experiment [4], in [5], in experiment [16], in experiment [17], in experiment [7] and in [8] was “inactive” throughout. Also, the Potency result in [9] was “inactive”. The activity change, positive = activation in experiment [18] was -1.39% (inactive) and 2.46% (inactive).

As to `CCCCNS(=O)(=O)c1ccccc1`, the Potency result in experiment [1], in [12], in experiment [13], in experiment [3], in [4] and in [5] was “inactive” in each case. In addition, the Potency entry in experiment [16], in experiment [6], in experiment [7], in [9], in experiment [10] and in experiment [11] was “inactive” each time. The result in [19] was inactive. The Potency result in experiment [8] was “inactive and 4.36 µM (active)”.

Take `COC(=O)c1ccccc1`: the Potency result in [1], in experiment [12], in [13], in experiment [3], in [4] and in experiment [5] was “inactive” throughout. Further, the Potency entry in [16], in experiment [6], in experiment [7] and in [10] was “inactive” throughout. In experiment [19], the compound was called inactive. Moreover, the Potency result in [8] is “inactive and 11 µM (active)”.

Take `COc1ccccc1/C=C/C=O`: the Potency entry in experiment [1], in experiment [12], in experiment [13], in experiment [3], in [5] and in experiment [16] was “inactive” in each case. The Potency entry in [7], in experiment [9], in [10] and in [11] was “inactive” each time. Besides, the Potency in experiment [4] is 31.4 µM (active) and 54.5 µM (active). Besides, the compound was called inactive in experiment [19].

Take `COc1cc([C@@H]2c3cc4c(cc3[C@H](O)[C@H]3COC(=O)[C@H]23)OCO4)cc(OC)c1OC`: the Potency result in experiment [1], in experiment [12], in experiment [20], in experiment [3], in experiment [4] and in experiment [5] was “inactive” in each case. For the same compound, the Potency entry in experiment [16], in experiment [7], in experiment [9] and in experiment [11] was “inactive” each time. In addition, the Potency was 48.5 nM (active) and 59.6 nM (active) in experiment [2]; 48.9 nM (active) in experiment [8]. In experiment [19], the call was inactive.

Take `CC(C)=CCC/C(C)=C\CO`: the Potency result in experiment [1], in experiment [12], in [13], in experiment [3], in experiment [4] and in experiment [5] was “inactive” in each case. In addition, the Potency result in experiment [6], in experiment [7], in [8] and in experiment [9] was “inactive” each time. Moreover, in [19], the call was inactive.

With `CN(C)CCN(Cc1cccs1)c1ccccn1`, the Potency result in [1], in [12], in experiment [13], in experiment [3], in experiment [4] and in [5] was “inactive” each time. In addition, the Potency result in experiment [6], in experiment [7], in experiment [8] and in experiment [10] was “inactive” throughout.

On to `Nc1ccc(Nc2ccccc2)cc1`, for which the Potency was 79.7 µM (active) in [1] and 48500 nM (active) in experiment [8]. The Potency entry in [12], in [13], in [2], in [3], in experiment [5] and in experiment [16] was “inactive” each time. The Potency entry in [7], in [10] and in experiment [11] was “inactive” throughout.

Turning to `CC1=CCC(C(C)(C)O)CC1` (stereo unspecified), the Potency result in [1], in experiment [12], in experiment [13], in experiment [3], in experiment [4] and in [5] was “inactive” throughout. Besides, the Potency entry in experiment [16], in experiment [6], in experiment [7], in experiment [8], in experiment [9] and in experiment [11] was “inactive” each time. Besides, in [19], the call was inactive.
